Data published in PubChem BioAssay (NCATS).
Records with an inconclusive call do not appear. A call without a number means that no potency is given here. Calls of active or inactive are those of the source. The call rests on the fitted dose curve; in most records, active means well fitted inhibition curve with a large enough effect; inconclusive means small, poorly fitted or top-dose-only effect; inactive means flat fitted curve, though single readings scatter.

Assay: qHTS to identify inhibitors of the type 1 interferon - major histocompatibility complex class I in skeletal muscle: primary screen against the NCATS Pharmaceutical Collection (AID 1347407);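 further: luminescence of HiBiT knocked into endogenous HLA-B as interferon-induced MHC class I level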
Settings: human skeletal muscle cells, IFN-b-induced MHC-I HiBiT luminescence, 24 h; series mostly up to 45.9 µM
Summary of the method: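 A qHTS format is used: 8-point, 1:5 compound series with 46 uM top final concentration, applied alongside 4 ng/ml IFN-beta to HLA-B*08:01-HiBiT knock-in myoblasts. Luminescence is measured after 24 h treatment.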
Potency means the concentration at half of the fitted maximal effect.

SMILES | Potency
N=C1N=C(N)c2cc3ccccc3cc21 | inactive
CCCCCCOc1ccccc1C(N)=O | inactive
Nc1ccc(O)c(C(=O)O)c1 | inactive
c1ccc(CCNc2nc(-c3ccccc3)cs2)cc1 | inactive
CN1CC(=O)N/C1=N/C(=O)Nc1cccc(Cl)c1 | inactive
C[N+]1(C)[C@@H]2CC(OC(=O)[C@H](CO)c3ccccc3)C[C@H]1[C@@H]1O[C@@H]12 (stereo partly specified) | inactive
CC(C(=O)O)c1ccc(C(=O)c2ccccc2)s1 (stereo unspecified) | inactive
CCCCCCCCCCCC(=O)[O][Sn]([CH2]CCC)([CH2]CCC)[O]C(=O)CCCCCCCCCCC | inactive
COc1ccc(-c2cc(=S)ss2)cc1 | inactive
CCOC(=O)c1ccccc1O | inactive
Nc1nc2ccc([N+](=O)[O-])cc2s1 | inactive
CC(=O)c1ccc(OCC(=O)N2CCCCC2)cc1 | inactive
CC(N)C(=O)OC(C)(C)Cc1ccc(Cl)cc1 (stereo unspecified) | inactive
CNC(=O)c1c(I)c(NC(=O)CCCCC(=O)Nc2c(I)c(C(=O)O)c(I)c(C(=O)NC)c2I)c(I)c(C(=O)O)c1I | inactive
Cc1c(N)c(=O)n(-c2ccccc2)n1C | inactive
c1ccc2sc(SSc3nc4ccccc4s3)nc2c1 | inactive
CCCCCCCCCCCCCCCC(=O)OC(C)C | inactive
CCC1C(=O)OCC1Cc1cncn1C (stereo unspecified) | inactive
CCCOC(=O)c1ccc(O)cc1 | inactive
CC(C)(C)c1nnc(NS(=O)(=O)c2ccc(N)cc2)s1 | inactive
COC(=O)c1nc(Cl)c(Cl)nc1N | 10.5 µM (active)
